Records with an inconclusive call do not appear. Calls of active or inactive are those of the source. The call rests on the fitted dose curve; in most records, active means well fitted cell-killing curve with a large enough effect; inconclusive means small, poorly fitted or top-dose-only effect; inactive means flat fitted curve, though single readings scatter.

Data on 38 compounds can be found in PubChem BioAssay (NCATS).

Test [1] is described as follows: Cell Viability - LYMP2-002 (AID 977).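 Further: compound exposure lasted 24 h at 37 °C.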 A digest of the protocol:
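Human lymphoblastoid cells, 2500/well, complete medium; 5 h 37 C settle; compound 24 h 37 C; CellTiter-Glo, 30 min RT; luminescence. Decrease in ATP = cytotoxicity; AC50 via Hill equation.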

A short description of test [2]: Cell Viability - LYMP2-006 (AID 978).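 Further: cells exposed to compound for 24 hours; nearly all actives have a fitted effect of over 60% in size.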 A digest of the protocol:
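qHTS, 1536-well; 2500 cells/well, 5 hr 37 C; cpd 24 hr 37 C; CellTiter-Glo 30 min RT; luminescence. Tetraoctylammonium bromide pos. ctrl. AC50 via Hill eqn.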

Test [3] in a line: Cell Viability - LYMP2-007 (AID 979).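 Further: cells exposed to compound for 24 h before reading; nearly all actives have a fitted effect of over 60% in size.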 A digest of the protocol:
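Cells are seeded at 2500 per well and rested 5 hr. Compounds are then added over a concentration series for 24 hr at 37 C. CellTiter-Glo is added for 30 min at room temperature before luminescence reading.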

Test [4] in a line: Cell Viability - LYMP2-008 (AID 980). Further: nearly all actives have a fitted effect of over 60% in size. A digest of the protocol: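 Cells seeded at 2500/well and rested 5 hr at 37 C; compounds added over a concentration range and incubated 24 hr at 37 C; CellTiter-Glo added, 30 min at room temperature; luminescence read and AC50 fitted with Hill model.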
A short description of test [5]: Cell Viability - LYMP2-010 (AID 981).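 Further: cells exposed to compound for 24 hours at 37 °C; nearly all actives have a fitted effect of over 55% in size.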 A digest of the protocol:
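Steps: seed 2500 LYMP2-010 cells per well; incubate 5 hr at 37 C; add compound; incubate 24 hr at 37 C; add CellTiter-Glo, wait 30 min at room temperature; read luminescence. Concentration-response fitted to Hill equation for AC50.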

A short description of test [6]: Cell Viability - LYMP2-012 (AID 982).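 Further: cellular ATP by luciferase luminescence where a drop means cytotoxicity; cells exposed to compound for one day before reading; nearly all actives have a fitted effect of over 55% in size.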
A short description of test [7]: Cell Viability - LYMP2-014 (AID 983). Further: nearly all actives have a fitted effect of over 50% in size. A digest of the protocol: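 Cells are plated at 2500/well and left 5 hr at 37 C. Compounds are added across a concentration range and incubated 24 hr at 37 C in complete medium. CellTiter-Glo is added, and luminescence is read after 30 min at room temperature.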
Test [8] can be described thus: Cell Viability - LYMP2-016 (AID 984).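 Further: cells exposed to compound for 24 hours at 37 °C; nearly all actives have a fitted effect of over 55% in size.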 A digest of the protocol:
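qHTS, 1536-well: 2500 LYMP2-016 cells/well, 5 hr 37 C, compound added, 24 hr 37 C, CellTiter-Glo 30 min RT, luminescence. Tetraoctylammonium bromide positive control. AC50 via Hill fit.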

A short description of test [9]: Cell Viability - LYMP2-018 (AID 985).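 Further: compound exposure lasted 24 hr at 37 °C; nearly all actives have a fitted effect of over 50% in size.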 A digest of the protocol: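 Seed 2500 lymphoblastoid cells per well, incubate 5 hr at 37 C, add compound and incubate 24 hr at 37 C, add CellTiter-Glo, wait 30 min at room temperature, then read luminescence.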
Potency means the concentration at half of the fitted maximal effect.

With `Cc1ccc2nc(-c3ccc(N)cc3)sc2c1S(=O)(=O)O`, the Potency entry in [1], in [2], in [3], in test [4], in [5] and in test [6] was “inactive” each time. For the same compound, the Potency result in test [7], in [8] and in [9] was “inactive” in each case.
With `Cc1ccccc1C=O`, the Potency result in test [1], in test [2], in test [3], in test [4], in [5] and in [6] was “inactive” in each case. For the same compound, the Potency result in test [7], in test [8] and in test [9] was “inactive” in each case.
For `Cc1ccc(N(C)C)cc1`, the Potency entry in [1], in test [2], in [3], in [5], in test [6] and in test [7] was “inactive” each time. For the same compound, the Potency result in test [8] and in [9] was “inactive” in each case.
As for `Cc1ccc2cccnc2c1`, the Potency result in test [1], in [2], in test [4], in [5], in test [6] and in test [7] was “inactive” throughout. The Potency entry in test [8] and in test [9] was “inactive” throughout.
As to `C[C@@H]1O[C@@H](O[C@@H]2[C@@H](O)[C@H](OCCc3ccc(O)c(O)c3)O[C@H](CO[C@@H]3O[C@H](CO)[C@@H](O)[C@H](O)[C@H]3O)[C@H]2OC(=O)/C=C/c2ccc(O)c(O)c2)[C@H](O)[C@H](O)[C@H]1O`, the Potency result in test [1], in [2], in [3], in test [4], in test [6] and in [7] was “inactive” each time. Besides, the Potency result in test [8] and in test [9] was “inactive” in each case.
In the case of `CCCCC/C=C/C=C/C=O`, the Potency in [1] is 50.1 µM (active); in test [2] it was 50.1 µM (active); in [3], 39.8 µM (active); in [4] it was 39.8 µM (active); in test [5], 39.8 µM (active); in [6], 50.1 µM (active). Also, the figures for the Potency in test [7], in test [8] and in test [9] were 50.1 µM (active), 50.1 µM (active) and 79.4 µM (active), respectively.
For the compound `Cc1ccc(C)c(N)c1`, the Potency result in test [1], in test [2], in test [3], in test [4], in test [5] and in test [6] was “inactive” throughout. The Potency entry in test [7], in test [8] and in test [9] was “inactive” in each case.
As for `Cc1cc(C)cc([N+](=O)[O-])c1`, the Potency result in [1], in test [2], in test [3], in [4], in test [5] and in test [6] was “inactive” each time. The Potency result in [7], in test [8] and in test [9] was “inactive” in each case.
`NC(N)=S`: the Potency entry in test [1], in test [2], in test [3], in [4], in test [5] and in test [6] was “inactive” in each case. The Potency result in test [7], in [8] and in test [9] was “inactive” throughout.
Regarding `C=CCCCCCC`, the Potency result in test [1], in [2], in test [3], in test [4], in test [5] and in [6] was “inactive” throughout. Also, the Potency result in test [7], in test [8] and in test [9] was “inactive” in each case.
Turning to `Nc1cccc(N)c1`, the Potency entry in test [1], in test [2], in test [3], in test [4], in test [5] and in test [6] was “inactive” in each case. Besides, the Potency entry in [8] and in test [9] was “inactive” in each case.
For the compound `O=C1CCCCC1`, the Potency result in test [1], in test [2], in [4], in test [5], in [6] and in test [7] was “inactive” in each case. In addition, the Potency entry in [8] and in test [9] was “inactive” in each case.
Turning to `c1ccc(Nc2ccccc2)cc1`, the Potency entry in [1], in [2], in test [3], in test [4], in test [5] and in [6] was “inactive” each time. Besides, the Potency result in test [7], in [8] and in [9] was “inactive” in each case.
As to `OCCO`, the Potency entry in [1], in [2], in test [3], in test [4], in [5] and in test [6] was “inactive” throughout. Further, the Potency result in test [7], in test [8] and in test [9] was “inactive” in each case.
`O=[N+]([O-])c1ccccc1CCO`: the Potency result in [1], in test [2], in test [3], in test [5], in [6] and in test [7] was “inactive” each time. Moreover, the Potency result in test [8] and in test [9] was “inactive” in each case.
Take `CCOCC(=O)O`: the Potency entry in test [1], in test [2], in [4], in [5], in test [6] and in test [7] was “inactive” throughout. Further, the Potency entry in test [8] and in test [9] was “inactive” in each case.
With `CCC(O)C(C)(C)C` (stereo not drawn), the Potency result in test [1], in test [2], in [3], in test [4], in test [5] and in test [6] was “inactive” in each case. For the same compound, the Potency entry in [8] and in test [9] was “inactive” throughout.
As to `O=C(O)c1ccccc1C(=O)O`, the Potency result in [1], in [2], in test [3], in test [4], in [5] and in [6] was “inactive” in each case. Also, the Potency entry in [7], in test [8] and in test [9] was “inactive” each time.
As to `CC(C)(O)CCC(C)(C)O`, the Potency result in test [1], in test [2], in test [3], in test [5], in [6] and in test [7] was “inactive” throughout. Moreover, the Potency result in test [8] and in [9] was “inactive” throughout.
Turning to `Cc1cc(C2(c3cc(C)c(O)cc3C)OS(=O)(=O)c3ccccc32)c(C)cc1O`, the Potency entry in test [1], in [2], in test [4], in test [5], in [6] and in [8] was “inactive” each time. Further, in test [9], the Potency result was “inactive”.
For `O=Cc1ccc(Cl)cc1`, the Potency result in [1], in [2], in test [3], in test [4], in [5] and in [6] was “inactive” each time. Further, the Potency result in [7], in [8] and in test [9] was “inactive” each time.
In the case of `[O-]/[N+](=N\O)c1ccccc1`, the Potency entry in test [1], in [2], in test [3], in test [4], in [5] and in test [6] was “inactive” throughout. Besides, the Potency result in [7], in [8] and in test [9] was “inactive” each time.
Turning to `CC(=O)Nc1ccc(N)cc1`, the Potency result in test [1], in test [2], in test [3], in [4], in test [5] and in test [6] was “inactive” in each case. The Potency entry in test [7], in test [8] and in test [9] was “inactive” throughout.
On to `CC(=O)Nc1ccccc1C`, for which the Potency entry in [1], in test [2], in [3], in test [4], in test [5] and in test [6] was “inactive” throughout. The Potency result in [7], in test [8] and in test [9] was “inactive” in each case.
In the case of `C1CCC2OC2C1` (stereo not drawn), the Potency entry in test [1], in [2], in test [3], in test [4], in [5] and in test [6] was “inactive” throughout. In addition, the Potency entry in test [8] and in test [9] was “inactive” throughout.
Turning to `O=C(O)c1ccc(Cl)cc1Cl`, the Potency result in [1], in test [2], in test [3], in [4], in test [5] and in test [6] was “inactive” in each case. In addition, the Potency entry in [8] and in test [9] was “inactive” throughout.
For the compound `O=C(O)CN(CC(=O)O)CC(=O)O`, the Potency entry in test [1], in test [2], in test [3], in test [4], in [5] and in [6] was “inactive” each time. The Potency entry in test [7], in test [8] and in test [9] was “inactive” each time.
For `O=CNc1ccccc1`, the Potency result in test [1], in test [2], in test [3], in test [5], in test [6] and in test [7] was “inactive” throughout. The Potency entry in [8] and in test [9] was “inactive” each time.
Turning to `Cc1cccc([N+](=O)[O-])c1C(=O)O`, the Potency entry in test [1], in test [2], in test [3], in test [4], in test [5] and in test [6] was “inactive” throughout. Besides, the Potency result in test [8] and in [9] was “inactive” in each case.
Take `Cc1c(N)cccc1[N+](=O)[O-]`: the Potency result in test [1], in test [2], in test [3], in test [4], in test [5] and in test [6] was “inactive” in each case. Also, the Potency result in test [7], in [8] and in [9] was “inactive” throughout.
For the compound `Cc1ccccc1Br`, the Potency entry in [1], in test [2], in test [3], in test [4], in [5] and in test [6] was “inactive” throughout. Further, the Potency entry in test [7], in test [8] and in test [9] was “inactive” in each case.
Regarding `CC(C)C(C)C`, the Potency result in [1], in [2], in test [3], in [4], in [5] and in test [6] was “inactive” each time. Also, the Potency result in test [7], in test [8] and in test [9] was “inactive” throughout.
On to `O=C(Cl)c1cccc([N+](=O)[O-])c1`, for which the Potency entry in test [1], in test [2], in test [3], in test [5], in [6] and in [7] was “inactive” each time. Further, the Potency entry in [8] and in test [9] was “inactive” throughout.
As to `CC(=O)CCc1ccccc1`, the Potency entry in test [1], in test [2], in test [3], in test [5], in test [6] and in test [7] was “inactive” throughout. Also, the Potency entry in [8] and in test [9] was “inactive” in each case.
With `CC(C)CCOC(=O)/C=C/c1ccccc1`, the Potency result in test [1], in [2], in test [3], in [4], in test [5] and in [6] was “inactive” in each case. The Potency entry in [7], in test [8] and in test [9] was “inactive” each time.
Consider `CC1=C(/C=C/C(C)=C/C=C/C(C)=C\C=O)C(C)(C)CCC1`, for which the Potency in test [1] was 50.1 µM (active); in [2] it was 50.1 µM (active); in [3], 50.1 µM (active); in test [4], 50.1 µM (active); in [5], 39.8 µM (active); in [7], 63.1 µM (active). Besides, the Potency in test [9] is 50.1 µM (active).
`CCN(C(=O)N(CC)c1ccccc1)c1ccccc1`: the Potency entry in test [1], in test [2], in [3], in [4], in [5] and in test [6] was “inactive” in each case. For the same compound, the Potency entry in test [7], in test [8] and in test [9] was “inactive” in each case.
In the case of `CNC(=O)N(c1ccccc1)c1ccccc1`, the Potency entry in test [1], in [2], in [3], in [4], in test [5] and in test [6] was “inactive” each time. Moreover, the Potency entry in test [7], in test [8] and in [9] was “inactive” each time.
